Several values for one entry are separate records, joined by “and”; a condition that tells them apart may be missing. Identical values can stand only once. Inconclusive results are not listed. Some compounds were tested as several samples or in several runs, with calls that do not always agree. Activity calls are given as the source filed them. Calls come from the whole dose curve; as a rule, active = well fitted curve in the direction sought with a large enough effect in the repeat runs; inconclusive = weak or mixed curves; inactive = no such curve, though single readings can be large; an effect the other way counts as inactive or inconclusive.
Key:
[1] = qHTS RealTime-Glo MT Cell Viability Assay in HepG2 cells - 40 hour (AID 1224870); note: nearly all actives have a fitted effect of over 50% in size
In short: (§1)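 HepG2 cells mixed with RealTime-Glo MT reagents (NanoLuc plus cell-permeant prosubstrate) were seeded at 600 cells/well, incubated 5 h at 37 C/5% CO2, then pinned with compounds in DMSO; nonlytic luminescence tracked viability during 40 h treatment.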

[2] = A CellTox Green Cytotoxicity Assay to monitor cytotoxicity in HEK293 cells - 40 hour (AID 1224871); note: nearly all actives have a fitted effect of over 45% in size; note: potency is the fitted concentration of half-maximal effect
In short: (§2)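 Real-time, in one plate: 600 HEK293 cells/well with dead-cell DNA dye, pinned compound after 5 h, 37 C incubation over 40 h; viable cells give no appreciable fluorescence.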

[3] = qHTS RealTime-Glo MT Cell Viability Assay in HEK293 cells - 16 hour (AID 1224872); note: nearly all actives have a fitted effect of over 50% in size; note: potency is the fitted concentration of half-maximal effect
In short: (§3)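 Quantitative high-throughput screen of the Tox21 10K library in HEK293: cells and RealTime-Glo reagents plated together, compound added at 5 h, luminescence monitored through 40 h at 37 C.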

[4] = qHTS RealTime-Glo MT Cell Viability Assay in HepG2 cells - 8 hour (AID 1224873); note: nearly all actives have a fitted effect of over 55% in size
In short: as §1

[5] = qHTS RealTime-Glo MT Cell Viability Assay in HEK293 cells - 40 hour (AID 1224874); conditions: RealTime-Glo luminescence; max response: stronger effect = lower value; note: nearly all actives have a fitted effect of over 50% in size; note: potency is the fitted concentration of half-maximal effect
In short: (§4)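 Kinetic, non-lysing viability readout. Seed HEK293 (600/well) with reagent, incubate 5 h at 37 C/5% CO2, pin 23 nL compound in DMSO, incubate at 37 C, read luminescence at 0, 8, 16, 24, 32, 40 h.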

[6] = A CellTox Green Cytotoxicity Assay to monitor cytotoxicity in HEK293 cells - 24 hour (AID 1224875); note: series mostly up to about 77 µM; nearly all actives have a fitted effect of over 45% in size
In short: as §2

[7] = A CellTox Green Cytotoxicity Assay to monitor cytotoxicity in HepG2 cells - 16 hour (AID 1224876); note: nearly all actives have a fitted effect of over 45% in size
In short: (§5)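 Cytotoxicity was tracked as dead-cell DNA fluorescence in HepG2 cells treated with test compounds at 37 C; each time-point value comes from one kinetic series spanning 0, 8, 16, 24, 32 and 40 h.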

[8] = qHTS RealTime-Glo MT Cell Viability Assay in HepG2 cells - 32 hour (AID 1224877); note: nearly all actives have a fitted effect of over 55% in size
In short: (§6)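 Compound treatment began 5 h after plating HepG2 cells (600/well) with NanoLuc luciferase and prosubstrate. Plates stayed at 37 C for 40 h; luminescence was captured at six time points, 0 h through 40 h.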

[9] = A CellTox Green Cytotoxicity Assay to monitor cytotoxicity in HepG2 cells - 24 hour (AID 1224878); note: nearly all actives have a fitted effect of over 45% in size; note: potency is the fitted concentration of half-maximal effect
In short: as §5

[10] = A CellTox Green Cytotoxicity Assay to monitor cytotoxicity in HepG2 cells - 40 hour (AID 1224879); note: nearly all actives have a fitted effect of over 40% in size; note: potency is the fitted concentration of half-maximal effect
In short: as §5

[11] = qHTS RealTime-Glo MT Cell Viability Assay in HEK293 cells - 0 hour (AID 1224880)
In short: as §4

[12] = A CellTox Green Cytotoxicity Assay to monitor cytotoxicity in HEK293 cells - 32 hour (AID 1224881); note: nearly all actives have a fitted effect of over 40% in size
In short: as §2

[13] = A CellTox Green Cytotoxicity Assay to monitor cytotoxicity in HepG2 cells - 0 hour (AID 1224882); note: nearly all actives have a fitted effect of over 35% in size
In short: as §5

[14] = A CellTox Green Cytotoxicity Assay to monitor cytotoxicity in HepG2 cells - 32 hour (AID 1224883); note: nearly all actives have a fitted effect of over 50% in size; note: potency is the fitted concentration of half-maximal effect
In short: as §5

[15] = A CellTox Green Cytotoxicity Assay to monitor cytotoxicity in HEK293 cells - 8 hour (AID 1224884); note: nearly all actives have a fitted effect of over 35% in size
In short: as §2

[16] = qHTS RealTime-Glo MT Cell Viability Assay in HepG2 cells - 16 hour (AID 1224885); note: nearly all actives have a fitted effect of over 50% in size
In short: as §6

[17] = qHTS RealTime-Glo MT Cell Viability Assay in HEK293 cells - 24 hour (AID 1224886)
In short: as §3

[18] = qHTS RealTime-Glo MT Cell Viability Assay in HEK293 cells - 8 hour (AID 1224887)
In short: as §4

[19] = A CellTox Green Cytotoxicity Assay to monitor cytotoxicity in HEK293 cells - 16 hour (AID 1224888); note: nearly all actives have a fitted effect of over 35% in size
In short: as §2

[20] = qHTS RealTime-Glo MT Cell Viability Assay in HepG2 cells - 0 hour (AID 1224889); note: nearly all actives have a fitted effect of over 50% in size
In short: as §6
% is set by controls: 0 for no effect and ±100 for the full control effect.

CC[Si](OC(C)=O)(OC(C)=O)OC(C)=O
inactive: Potency [1] | Potency [2] | Potency [3] | Potency [4] | max response [5] 13.5% and 2.5% | Potency [6] | Potency [7] | Potency [8] | Potency [9] | Potency [10] | Potency [11] | Potency [12] | Potency [13] | Potency [14] | Potency [15] | Potency [16] | Potency [17] | Potency [18] | Potency [19] | Potency [20]

OC1CCCC1
inactive: Potency [1] | Potency [2] | Potency [3] | Potency [4] | max response [5] 8.58% and -2.67% | Potency [6] | Potency [7] | Potency [8] | Potency [9] | Potency [10] | Potency [11] | Potency [12] | Potency [13] | Potency [14] | Potency [15] | Potency [16] | Potency [17] | Potency [18] | Potency [19] | Potency [20]

Clc1cc(Cl)c(Cl)cc1Cl
inactive: Potency [1] | Potency [2] | Potency [3] | Potency [4] | max response [5] 4.68% and 15.5% | Potency [6] | Potency [7] | Potency [8] | Potency [9] | Potency [10] | Potency [11] | Potency [12] | Potency [13] | Potency [14] | Potency [15] | Potency [16] | Potency [17] | Potency [18] | Potency [19] | Potency [20]

COC(=O)c1ccc(C(=O)OC)cc1
35.1 µM (active) and inactive: Potency [3]
active: Potency [5] 35.1 µM
15.7 µM (active) and inactive: Potency [2]
inactive: Potency [1] | Potency [4] | max response [5] 0.23% | Potency [6] | Potency [8] | Potency [11] | Potency [12] | Potency [13] | Potency [15] | Potency [16] | Potency [17] | Potency [18] | Potency [19]
19.8 µM (active) and inactive: Potency [14]
22.2 µM (active) and inactive: Potency [9] | Potency [10]

CCC(=O)O
inactive: Potency [1] | Potency [2] | Potency [3] | Potency [4] | max response [5] 12.8% and 8.4% and 13% | Potency [6] | Potency [7] | Potency [8] | Potency [9] | Potency [10] | Potency [11] | Potency [12] | Potency [13] | Potency [14] | Potency [15] | Potency [16] | Potency [17] | Potency [18] | Potency [19]

Nc1cc(-c2ccncc2)c[nH]c1=O
inactive: Potency [1] | Potency [2] | Potency [3] | Potency [4] | max response [5] -8.6% and 7.61% | Potency [6] | Potency [7] | Potency [8] | Potency [9] | Potency [10] | Potency [11] | Potency [12] | Potency [13] | Potency [14] | Potency [15] | Potency [16] | Potency [17] | Potency [18] | Potency [19] | Potency [20]

CCCCOCCOCCOC(=O)CCCCC(=O)OCCOCCOCCCC
inactive: Potency [1] | Potency [2] | Potency [3] | Potency [4] | max response [5] 3.67% and 5.42% | Potency [6] | Potency [8] | Potency [9] | Potency [10] | Potency [11] | Potency [12] | Potency [13] | Potency [14] | Potency [15] | Potency [16] | Potency [17] | Potency [18] | Potency [19]

O=C1N=C(O)CN1/N=C/c1ccc(-c2ccc([N+](=O)[O-])cc2)o1
inactive: Potency [1] | Potency [2] | Potency [3] | Potency [4] | max response [5] -2.04% | Potency [6] | Potency [8] | Potency [9] | Potency [10] | Potency [11] | Potency [12] | Potency [13] | Potency [14] | Potency [15] | Potency [16] | Potency [17] | Potency [18] | Potency [19] | Potency [20]

OC[C@@H](O)[C@H](O)[C@H](O)[C@@H](O)CO
inactive: Potency [1] | Potency [2] | Potency [3] | Potency [4] | max response [5] 7.24% and 7.63% | Potency [6] | Potency [7] | Potency [8] | Potency [9] | Potency [10] | Potency [11] | Potency [12] | Potency [13] | Potency [14] | Potency [15] | Potency [16] | Potency [17] | Potency [18] | Potency [19] | Potency [20]

C[C@@H](O)[C@H]1C(=O)N2C(C(=O)O)=C(S[C@@H]3CN[C@H](C(=O)N(C)C)C3)[C@H](C)[C@H]12
inactive: Potency [1] | Potency [2] | Potency [3] | Potency [4] | max response [5] 2.43% and 4.85% | Potency [6] | Potency [7] | Potency [8] | Potency [9] | Potency [10] | Potency [11] | Potency [12] | Potency [13] | Potency [14] | Potency [15] | Potency [16] | Potency [17] | Potency [18] | Potency [19] | Potency [20]

CCCCNC(N)=O
inactive: Potency [1] | Potency [2] | Potency [3] | Potency [4] | max response [5] 5.63% and 4.35% | Potency [6] | Potency [7] | Potency [8] | Potency [9] | Potency [10] | Potency [11] | Potency [12] | Potency [13] | Potency [14] | Potency [15] | Potency [16] | Potency [17] | Potency [18] | Potency [19] | Potency [20]
